Shown are actives, neighbours in structure and some others; about 0.97% of the full set was active somewhere.
Akt phos inh – blocks phosphorylation of Akt | Neuro2A IGF-stimulated pAkt S473 HTRF, 20 min; hits give low values | 360,000 tested, 0.32% active | AID 651550 | activity change, % for hits at 50 µM; in the data active = activity change below about -80%; inconclusive = mostly about -51% to -80%; note: % is set by controls: 0 for no effect and ±100 for the full control effect
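Neuro2A cells in DMEM with 0.5% FBS, overnight at 37 deg C, given compound at single 50 µM final, then IGF (6 nM final) for 20 min at 37 deg C. Lysed; phospho-Akt Ser473 by HTRF after 24 h, 665/615 ratio.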
Epigenetic derep – derepresses silenced GFP reporter in murine cells. murine LDR cells, GFP reporter derepression, 30 h. Potency, µM (highest dose often 53.9 µM), without a hit: at the top dose GFP activation, most hits filed as activators. 280,000 tested, 0.2% active. AID 1865; note: potency is the fitted concentration of half-maximal effect; % of control where 0% means no effect; nearly all actives have a fitted effect of over 60% in size
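Derepression of a silenced CMV-GFP reporter in murine LDR cells is scored by enumerating GFP-positive cells with a laser-scanning microplate cytometer after 30 hours of treatment at 37 C.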
uPA surface inh – inhibitors of cell surface uPA generation. cell surface uPA generation assay, qHTS. Potency, µM (series often up to 38.3 µM), for the others: at the highest dose activity change, negative = inhibition, hits mostly inhibitors. 330,000 tested, 0.31% active; active = well fitted inhibition curve with a large enough effect; inconclusive = small, poorly fitted or top-dose-only effect; inactive = no such curve, though single readings can be large or run the other way; tested in mouse RAW 264.7 cells; note: potency is the fitted concentration of half-maximal effect; % is set by controls: 0 for no effect and ±100 for the full control effect; nearly all actives have a fitted effect of over 55% in size
MBNL1 CUG block – MBNL1-poly(CUG) RNA binding inhibition | Q9NR56 | TR-FRET MBNL1-His/biotin-(CUG)12 binding, 665/545 ratio | Potency, µM (top dose mostly 57.5 µM), for inactives: at the top dose activity change, negative = inhibition, actives largely listed as inhibitors | 280,000 tested, 0.036% active | AID 2675; active = well fitted inhibition curve with a large enough effect in the signal ratio, with a control signal flat, not every such curve was filed as active; inconclusive = small, poorly fitted or top-dose-only effect, or effect the other way, or a change in a side signal; inactive = no such curve, though single readings can be large or run the other way; the % refers to the signal ratio; note: potency is the fitted concentration of half-maximal effect; % is set by controls: 0 for no effect and ±100 for the full control effect
Target sequence (Q9NR56 whole entry, looked up): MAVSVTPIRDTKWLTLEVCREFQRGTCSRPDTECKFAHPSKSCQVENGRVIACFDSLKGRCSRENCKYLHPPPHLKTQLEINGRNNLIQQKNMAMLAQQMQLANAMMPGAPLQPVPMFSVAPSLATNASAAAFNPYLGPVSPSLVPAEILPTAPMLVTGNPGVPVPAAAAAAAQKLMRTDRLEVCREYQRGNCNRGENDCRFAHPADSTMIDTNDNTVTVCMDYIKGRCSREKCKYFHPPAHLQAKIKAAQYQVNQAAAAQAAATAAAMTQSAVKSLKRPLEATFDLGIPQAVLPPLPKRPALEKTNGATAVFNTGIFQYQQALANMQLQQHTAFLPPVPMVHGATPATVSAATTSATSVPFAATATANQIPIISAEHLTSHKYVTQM
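Compound titration spanned 92 nM–58 uM against the MBNL1-His/biotin-(CUG)12 complex. After 60 min at room temperature with 5 nM streptavidin-XL665 and 0.055 ng/ul terbium anti-His, ratiometric 665/545 nm emission (Ex 340 nm) normalized to controls.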
MmCpn inh – M. maripaludis TRiC chaperonin inhibition. 330,000 tested, 0.031% active. purified Mm-Cpn ATPase, ADP Transcreener TR-FRET. Potency, µM (series often up to 76.9 µM), for the others: at the top dose activity, negative = inhibition, actives largely listed as inhibitors; note: potency is the fitted concentration of half-maximal effect; % is set by controls: 0 for no effect and ±100 for the full control effect; nearly all actives have a fitted effect of over 80% in size
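ATPase turnover read by TR-FRET ADP competition (Eu cryptate antibody/ADP-d2, 665/590 nm): 10uM ATP final, 25nM Mm-CPN final, 30 min 37degC after 10-min compound preincubation, pH 7.4 Tris/KCl/MgCl2/DTT buffer.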
CCT modulator – changes cytosolic chaperonin activity; 360,000 tested, 0.3% active; purified chaperonin ATPase assay, HTRF ADP detection, 30 min; activity change, % (concentration not given with the values), hits read low; in the data active = activity change below about -30%; note: % is set by controls: 0 for no effect and ±100 for the full control effect
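We incubate TRiC, 40 or 20 nM final, with library compounds at 76 uM and 10 uM ATP for 30 min at 37 °C. ADP formed is detected with Transcreener HTRF reagents after 30 min at room temperature.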
The depositor's hits bear a star; i = inactive; ? = inconclusive; . = not tested or not shown; [ ] = another dose, or the depositor's remark. Unless noted, calls come from the whole dose curve; as a rule, active = well fitted curve in the direction sought with a large enough effect; inconclusive = small, poorly fitted or top-dose-only effect, or another doubt; inactive = no such curve, though single readings can be large; an effect the other way counts as inactive or inconclusive.

SMILES	Akt phos inh	Epigenetic derep	uPA surface inh	MBNL1 CUG block	MmCpn inh	CCT modulator
CCOc1ccc(NC(=O)/C=C\C(=O)N(c2ccc(C(C)C)cc2)C(C(=O)NCc2ccco2)c2ccc(F)cc2)cc1 (stereo not given)	.	1.9%	.	.	.	.
Cc1cc(C)cc(NC(=O)C(=O)NC(C)c2ccccc2)c1 (stereo not given)	.	13.5%	.	.	.	.
COc1ccc(NC(=O)Cn2c(=O)n(-c3ccccc3)c(=O)c3ccc(C(=O)NCc4ccc5c(c4)OCO5)cc32)cc1	.	24.3%	.	.	.	.
CCc1c(C)nc2cc(-c3ccccc3)[nH]n2c1=O	i	.	-10.7%	-3.7%	-0.3%	1.5
COc1ccc(-n2c(=O)c3ccccc3n(CC(=O)NC3CCCC3)c2=O)cc1	-105.2%*	1.0%	8.9%	15.7%	-1.6%	-0.5
Oc1c(Cl)cc(CN2CCOCC2)c2cccnc12	i	.	?	.	-1.9%	1.5
O=c1c(-c2c(O)cc(O)c3c2O[C@H](c2ccc(O)cc2)CC3)c(-c2ccc(O)cc2)oc2cc(O)cc(O)c12	i	.	24.0%	.	35.5µM*	-2.4
c1ccc(OCCSc2nnnn2C2CCCCC2)cc1	-111.7%*	0.0%	-1.8%	-7.0%	1.0%	-2.9
COc1ccccc1-c1cc(C(=O)NCc2cccs2)no1	i	2.2%	3.1%	1.0%	-1.9%	-0.5
CN(CC(=O)Nc1ccc(F)c(F)c1)S(=O)(=O)c1cccs1	i	.	1.9%	0.4%	0.9%	-39.9*
COc1ccc(C[C@H](N)C(=O)N[C@H]2[C@@H](O)[C@H](n3cnc4c(N(C)C)ncnc43)O[C@@H]2CO)cc1	i	.	1µM*	.	-3.3%	-0.9
COc1ccc(Cc2nnc(NC(=O)CSc3ccc(C)cc3)s2)cc1	i	-1.3%	-2.1%	.	-0.3%	-40.9*
O=C(Nc1ccc(Cl)cc1Cl)c1ccc2c(c1)OCCO2	i	.	4.47µM*	.	-3.2%	-5.0
CCc1ccccc1N(C1=NCCCS1)S(=O)(=O)c1ccc(C(C)(C)C)cc1	i	-3.0%	-11.5%	-1.3%	0.7%	-4.4
CC1CCCN(c2nc3nonc3nc2Nc2ccccc2F)C1 (stereo not given)	i	1.2%	-6.4%	-3.2%	1.8%	-0.8
CCOc1ccc(-c2nnc(SCC(=O)NCc3ccc(C)cc3)nc2-c2ccc(OCC)cc2)cc1	.	9.1%	.	.	.	.
Cc1c(O)ccc(C(=O)COc2ccc(F)cc2)c1O	-89.4%*	-1.8%	0.1%	-2.6%	-0.7%	0.6
COc1cccc(COC(=O)C2CCN(C(=O)c3ccc(F)cc3)CC2)c1OC	i	.	-2.0%	.	-0.1%	-2.8
Cc1cccc(C)c1Nc1c(-c2ccccn2)nc2ccccn12	i	-2.7%	4.47µM*	.	2.1%	1.0
COC(=O)CSc1nc2cc(C)ccc2cc1C#N	i	15.8µM*	-4.8%	28.1%	-2.6%	0.7
CN=Cc1sc2ccccc2c1O	i	-0.1%	-7.0%	?	-10.9%	-5.4
CN(CC1CCOCC1)C(=O)CC1C(=O)NCCN1Cc1ccc(Cl)c(F)c1 (stereo not given)	i	-1.2%	-1.5%	-12.2%	2.7%	-42.1*
CCSC1=N/C(=C\c2ccc3c(c2)OCO3)C(=O)S1	i	1.2%	-2.5%	6.4%	2.0%	-0.7
CCOC(=O)c1c(Nc2ccc(Cl)cc2)sc(/C=C2\C=Nc3ccccc32)c1O	i	7.08µM*	5.0%	-2.6%	-14.2%	-0.9
CCC(=O)N1CCN(c2ccccc2NC(=S)NC(=O)c2ccco2)CC1	i	.	2.2%	8.6%	1.3%	-1.9
SMILES	Akt phos inh	Epigenetic derep	uPA surface inh	MBNL1 CUG block	MmCpn inh	CCT modulator
C=CCOC(=O)C1=C(C)OC(N)=C(C#N)C1c1ccc(OC)c(CSc2ccccn2)c1 (stereo not given)	i	1.0%	-2.0%	1.0%	-1.2%	-84.7*
Cc1ccc(NC(=O)CN2CCN(S(=O)(=O)c3ccc4c(c3)OCCO4)CC2)c(C)c1	i	.	.	.	.	1.9
CCN(CC)c1ccc(/C=C(\C#N)c2ccccn2)cc1	i	17.8µM*	-16.4%	?	-3.8%	0.6
Cc1ccn2c(C(=O)NN=C3CCN(C)CC3)c(C)nc2c1	i	2.0%	-2.7%	-1.5%	-0.2%	0.2
O=C(N/N=C/c1cc(Cl)c(O)c(Cl)c1)c1cc2c(ccc3ccccc32)o1	i	.	-20.7%	?	-15.8%	-7.2
O=C(Nc1cc(Br)ccc1O)C1CC(c2c(F)cccc2Cl)=NO1 (stereo not given)	i	.	8.91µM*	3.4%	1.3%	0.1
CCOc1ccccc1NC(=O)CSc1nc2ccccc2nc1Cc1ccc(C)cc1	.	3.1%	.	.	.	.
Cc1nc(Nc2ccccc2O)c2oc3ccccc3c2n1	i	.	4.2%	-6.5%	-4.4%	-0.4
COc1ccc(/C=C2\CCc3c2nc2ccccc2c3C(=O)O)cc1OC	i	0.1%	3.55µM*	?	-1.9%	1.7
O=c1c(-c2ccccc2)coc2c(CN3CCCC3)c(O)ccc12	i	0.0%	.	-0.2%	44.7µM*	-3.1
CC1(C)CC2CC(C)(CN2S(=O)(=O)c2cccc(C(N)=O)c2)C1 (stereo not given)	i	.	15.0%	.	-1.8%	-3.8
S=c1[nH]nc(COc2ccc(Cl)cc2Cl)n1-c1ccccc1	i	.	8.8%	1.9%	0.9%	-1.9
CC(=O)N1c2c(cc(Br)cc2S(=O)(=O)Nc2c(C)n(C)n(-c3ccccc3)c2=O)CC1C (stereo not given)	i	2.6%	3.9%	-1.0%	0.9%	-41.3*
COc1ccc(-c2cn3ccccc3n2)cc1	i	-2.4%	2µM*	-8.9%	-1.7%	-3.0
CCCC(=O)Nc1ccc2c(c1)nc(CN1CCN(C(=O)OCC)CC1)n2CC	i	.	3.55µM*	-9.5%	2.9%	-1.1
CCn1c(=O)n(CC)c2cc(S(=O)(=O)Nc3ccccc3C)c(C)cc21	-89.4%*	1.1%	-24.2%	-5.4%	0.3%	-2.5
CCCCC(=O)Nc1ccccc1C(C)C	.	6.8%	.	7.4%	0.6%	.
COc1ccc(-n2ncc3c(N4CCCCC4)ncnc32)cc1	i	2.0%	1.26µM*	-1.8%	-1.9%	-3.1
Cc1ccc(C)c(NC(=O)CSc2nnc(CNC(=O)c3ccccc3)n2-c2ccccc2)c1	.	-1.1%	.	.	.	.
O=C(OCc1c(F)cccc1Cl)c1cnccn1	i	0.9%	3.7%	-1.5%	0.8%	-40.4*
COc1ccc(-c2c(-c3ccccc3OC)sc3ccccc23)cc1C=O	i	.	1.5%	.	?	-3.8
CC1(C(=O)NS(=O)(=O)c2ccc(Cl)cc2)CCN1C(=O)c1ccc(C2CCCCC2)cc1 (stereo not given)	i	.	.	.	.	0.5
